Assay outcomes deposited in PubChem BioAssay by National Center for Advancing Translational Sciences (NCATS).
LmPK inh = LmPK (Leishmania mexicana) enzyme inhibition | Q27686 | purified LmPK, Kinase-Glo ATP luminescence, 1 h | Potency, µM (top dose mostly 57.5 µM), hits mostly inhibitors | 290,000 tested, 0.37% active
Target sequence (Q27686 whole entry, looked up): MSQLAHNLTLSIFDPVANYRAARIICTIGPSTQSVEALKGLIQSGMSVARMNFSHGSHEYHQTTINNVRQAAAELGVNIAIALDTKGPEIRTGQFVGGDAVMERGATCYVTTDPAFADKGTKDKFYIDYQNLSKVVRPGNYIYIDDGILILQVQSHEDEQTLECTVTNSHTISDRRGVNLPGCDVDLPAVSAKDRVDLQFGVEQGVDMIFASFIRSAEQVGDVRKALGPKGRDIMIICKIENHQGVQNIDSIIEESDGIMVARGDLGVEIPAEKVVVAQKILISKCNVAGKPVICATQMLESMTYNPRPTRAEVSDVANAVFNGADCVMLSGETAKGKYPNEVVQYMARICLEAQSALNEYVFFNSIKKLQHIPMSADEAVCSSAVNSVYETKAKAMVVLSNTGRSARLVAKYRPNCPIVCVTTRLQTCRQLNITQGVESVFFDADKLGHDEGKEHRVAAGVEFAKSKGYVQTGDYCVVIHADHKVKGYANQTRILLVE
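Screened at intermediate enzyme activity to detect both inhibitors and activators: LmPK at 0.1 nM, with a 0.5 nM enzyme column as activation reference. PEP 0.5 mM, ADP 0.1 mM; ATP detected by luminescence after 1 h.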
SARS PLP yeast = inhibitors of SARS-CoV papain-like protease in yeast; S. cerevisiae expressing SARS-CoV PLpro, growth rescue; Potency, µM (doses to about 32.9 µM), hits mostly activators; 330,000 tested, 0.19% active; AID 485353; calls by dose curve; also: nearly all actives have a fitted effect of over 55% in size
AMA1 RON2 block = disrupts binding of P. falciparum AMA1 to RON2 | AlphaScreen AMA1-biotinylated RON2 peptide binding | Potency, µM (doses to about 58.2 µM), actives largely listed as inhibitors | 360,000 tested, 0.2% active | AID 720542; also: nearly all actives have a fitted effect of over 45% in size
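AMA1 (3D7) with his tag at 25 nM final met compounds first, then biotinylated RON2 peptide at 25 nM; detection used donor plus acceptor beads, 10 µg/mL apiece, read by AlphaScreen after 30 min at room temperature.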
Tb PYK inh = T. brucei pyruvate kinase inhibition. Q57TT1. TbPYK enzyme, Kinase-Glo Plus ATP luminescence, 45 min. Potency, µM (doses to about 76.8 µM), most hits filed as inhibitors. 410,000 tested, 0.12% active; also: nearly all actives have a fitted effect of over 50% in size
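Assay buffer: 50 mM TEA pH 7.2, 100 mM KCl, 10 mM MgCl2, 0.05% BSA, 0.01% Tween-20. Pyruvate kinase from T. brucei plus substrate met compound, then ADP (130 uM final). Luminescence was read post 45 min RT.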
RE007 growth inh = less growth of the S. pombe RE007 Vpr strain; S. pombe RE007 Vpr strain, BacTiter-Glo ATP luminescence, 24 h; Potency, µM (series often up to 92.2 µM), hits mostly inhibitors; 360,000 tested, 0.21% active; active = well fitted falling curve with a large enough effect; inconclusive = small, poorly fitted or top-dose-only effect; inactive = no such curve, though single readings can be large or run the other way; also: nearly all actives have a fitted effect of over 50% in size
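Fission yeast RE007 carrying one integrated HIV-1 vpr copy, seeded at OD 0.01 in PMG+AL medium with 23 nL pinned compound. Grown 24 h at 30 degrees; viability read by BacTiter-Glo luminescence after 5 min.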
Of the large screens only hits and unclear results are named; the others gave an inactive call. Hits are enriched below; roughly 0.81% of the tested compounds scored in any of these assays. Unless noted, calls follow the shape of the dose curve; as a rule, active = well fitted curve in the direction sought with a large enough effect; inconclusive = small, poorly fitted or top-dose-only effect, or another doubt; inactive = no such curve, though single readings can be large; an effect the other way counts as inactive or inconclusive.

CC(OC(=O)/C(C#N)=C/c1ccco1)C(=O)N(C)c1ccccc1 (configuration not stated)	none (no result: LmPK inh)
CN(C)c1cc2c3ccccc3n(C)c2cc1N	AMA1 RON2 block 3.5µM, RE007 growth inh inconclusive (no result: LmPK inh, SARS PLP yeast)
O=C(O[C@@H]1OC2COC(=O)c3cc(O)c(O)c(O)c3-c3c(cc(O)c(O)c3O)C(=O)O[C@@H]([C@H]1O)[C@@H]2O)c1cc(O)c(O)c(O)c1	SARS PLP yeast 13µM, AMA1 RON2 block 2.5µM, Tb PYK inh inconclusive
COCC(=O)N1CCc2nc(-c3ccc(OC)cc3C)c3c(c2C1)CO[C@@H](c1ccccc1)C3	none (no result: SARS PLP yeast, AMA1 RON2 block, Tb PYK inh, RE007 growth inh)
Cc1cc(N(C)C)ccc1N=Nc1ccc2ncccc2c1	AMA1 RON2 block 11µM (no result: RE007 growth inh)
COc1ccc(NC(=O)C2CCCO2)cc1 (configuration not stated)	none
CCN(CC)CCNC(=O)CCCCn1c(=S)[nH]c2c([nH]c3ccc(OC)cc32)c1=O	LmPK inh 2.82µM, Tb PYK inh inconclusive
Cc1nc(C#N)c(N/N=C/c2c(F)cccc2Cl)o1	SARS PLP yeast 11µM
CC1=CC2OC3CC4OC(=O)C=CC=CC(=O)OCCC(C)C(O)C(=O)OCC2(CC1)C4(C)C31CO1 (configuration not stated)	RE007 growth inh inconclusive (no result: LmPK inh, SARS PLP yeast)
O=[N+]([O-])c1ccc(O)c(/C=N/Nc2nc3ccccc3[nH]2)c1	SARS PLP yeast 11µM
Cc1cccc(C(=O)Oc2csc(=S)n2C(=O)c2cccc(C)c2)c1	Tb PYK inh 28.2µM
CCCCCCCCCCCCCCCCOCCOCCOCCOCCOCCOCCOCCOCCOCCOCCOCCOCCOCCOCCOCCOCCOCCOCCOCCOCCO	none (no result: LmPK inh, SARS PLP yeast, AMA1 RON2 block, RE007 growth inh)
O=C(CO)[C@@H](O)C(O)[C@@H](O)CO (some centres not stated)	none (no result: LmPK inh, SARS PLP yeast, AMA1 RON2 block, RE007 growth inh)
SC(COCc1ccccc1)CN1CCN(Cc2ccc3c(c2)OCO3)CC1 (configuration not stated)	AMA1 RON2 block 25µM
O=C(COC(=O)c1cccs1)c1ccccc1	LmPK inh 14µM, RE007 growth inh inconclusive
CCCN1C=CC(=C2C(=O)c3ccccc3C2=O)C=C1	LmPK inh 14µM, Tb PYK inh inconclusive, RE007 growth inh inconclusive
Oc1ccc(/C=N/N2CCN(C3c4ccccc4-c4ccccc43)CC2)cc1	AMA1 RON2 block inconclusive
Cc1ccccc1-n1c(-c2ccc(=O)[nH]n2)n[nH]c1=S	LmPK inh inconclusive, Tb PYK inh inconclusive
O=C(Nc1ccc(-c2nc3ccccc3o2)cc1)C1CCCO1 (configuration not stated)	LmPK inh 16µM, RE007 growth inh inconclusive
O=S(=O)(O)NC1CCCCC1	none (no result: LmPK inh, SARS PLP yeast, AMA1 RON2 block, RE007 growth inh)
O=C(/C=C/c1ccc(O)c(O)c1)O[C@@H]1C[C@](O)(C(=O)O)C[C@@H](O)[C@H]1O	none (no result: LmPK inh)
Cc1ccc2c(c1)c1c(n2C)-c2[nH]ncc2CC1	RE007 growth inh 20µM
Cc1cc(NC(=O)CSCC(=O)Nc2nc3ccccc3s2)no1	none (no result: LmPK inh)
O=C1CC(N2CCN(c3ccccc3Cl)CC2)C(=O)N1c1ccc(F)cc1 (configuration not stated)	RE007 growth inh inconclusive
O/N=C/c1cc(Br)ccc1OCc1cccc(F)c1	RE007 growth inh inconclusive
CCCOc1ccc(N2C(=O)CC(N3CCCC(C(=O)N4CCCC4)C3)C2=O)cc1 (configuration not stated)	RE007 growth inh 18µM
Cc1cc(Nc2ccccc2F)n2nc(Cc3ccc(Cl)cc3)nc2n1	none (no result: LmPK inh, SARS PLP yeast, AMA1 RON2 block, RE007 growth inh)
O=C(C1CCCN(C2CC(=O)N(c3ccc(Cl)cc3)C2=O)C1)N1CCCC1 (configuration not stated)	RE007 growth inh 5.6µM
O=C(Nc1ccc2oc(-c3ccccc3)nc2c1)C1CCCO1 (configuration not stated)	none
CCC(=O)NC1=C(Cl)C(=O)C(NC(=O)CC)=C(Cl)C1=O	LmPK inh inconclusive, Tb PYK inh 2.5µM (no result: RE007 growth inh)
Cc1ccc(S(=O)(=O)SC/C=C/CSS(=O)(=O)c2ccc(C)cc2)cc1	Tb PYK inh inconclusive, RE007 growth inh inconclusive (no result: LmPK inh, SARS PLP yeast)
CCOc1ccc(N2C(=O)CC(N3CCC(NC(=O)Nc4ccccc4)CC3)C2=O)cc1 (configuration not stated)	RE007 growth inh 22µM
Cc1ccc(-n2c(COc3cccc(C)c3)n[nH]c2=S)cc1	LmPK inh inconclusive, Tb PYK inh 15.8µM
CC(=O)N1CCN(C(=O)c2ccc(NS(=O)(=O)c3ccc4[nH]c(=O)[nH]c4c3)cc2)CC1	none (no result: LmPK inh)
Cc1cc(C)c(C)c(N=Nc2nc3ccccc3n2C)c1C	AMA1 RON2 block 11µM
Oc1cccc2ccc(/C=C/c3cccs3)nc12	LmPK inh 22µM, RE007 growth inh inconclusive
Cc1ccc(C2CC2c2n[nH]c(=S)n2-c2ccc(C)cc2)cc1 (configuration not stated)	LmPK inh 11.2µM, SARS PLP yeast inconclusive, Tb PYK inh inconclusive
O=C1CC(N2CCC(c3nc4ccccc4[nH]3)CC2)C(=O)N1c1cccc(F)c1 (configuration not stated)	RE007 growth inh 40µM
COc1ccc(N2CCN(C(=O)CN(c3ccccc3)S(=O)(=O)c3ccc(OC)cc3)CC2)cc1	none (no result: Tb PYK inh)
Cc1ccc(S(=O)(=O)CCC(=O)N(Cc2nnc(-c3ccc(Cl)cc3)o2)C2CC2)cc1	none (no result: LmPK inh)
COc1ccccc1-n1c(CNC(=O)c2cccc([N+](=O)[O-])c2C)n[nH]c1=S	Tb PYK inh 7.9µM
O=C(COC(=O)c1ccccc1[N+](=O)[O-])NNC(=O)c1cccs1	none
Cc1ccc2c(c1)c1c(n2C)C(C(N)=O)CCC1 (configuration not stated)	none
COc1ccc(-n2c(-c3ccc(Br)cc3)n[nH]c2=S)cc1	LmPK inh 10µM, Tb PYK inh inconclusive
COc1ccc(S(=O)Cc2ccc(C(=O)N3CCN(c4cccc(C)c4C)CC3)o2)cc1 (configuration not stated)	SARS PLP yeast inconclusive
O=C1C=CC2=C3c4cc(O)c(O)cc4CC3(O)COC2=C1O (configuration not stated)	AMA1 RON2 block 2.82µM, Tb PYK inh inconclusive (no result: LmPK inh, SARS PLP yeast)
Cc1ccc(COc2ccc(Br)cc2/C=N/O)cc1	RE007 growth inh 32µM
CC1(C)CC(=O)C2=C(C1)NC(=S)C(C#N)C21CCCCC1 (configuration not stated)	Tb PYK inh 2.8µM
CCCCNC(=O)c1ccc(Cn2c(=S)[nH]c3c([nH]c4ccc(OC)cc43)c2=O)cc1	Tb PYK inh inconclusive
O=C(Oc1csc(=S)n1C(=O)c1ccccc1)c1ccccc1	Tb PYK inh inconclusive
CC[C@@H]([C@H](C)O)n1ncn(-c2ccc(N3CCN(c4ccc(OCC5CO[C@@](Cn6cncn6)(c6ccc(F)cc6F)C5)cc4)CC3)cc2)c1=O (some centres not stated)	none (no result: LmPK inh, SARS PLP yeast, AMA1 RON2 block, RE007 growth inh)
O/N=C/c1cc(Br)ccc1OCc1ccc(F)cc1	RE007 growth inh 35µM (no result: LmPK inh, SARS PLP yeast)
CC1CCN(C(CC(=O)c2ccccc2)C(=O)c2ccccc2)CC1 (configuration not stated)	AMA1 RON2 block inconclusive, Tb PYK inh 20µM, RE007 growth inh 4.47µM (no result: LmPK inh, SARS PLP yeast)
COc1cc(/C=N/NC(=O)c2cccc(NC(=O)c3ccccc3C)c2)ccc1O	none
O=C(C1CCCN(C2CC(=O)N(c3ccc(F)cc3)C2=O)C1)N1CCCC1 (configuration not stated)	RE007 growth inh 45µM
C=CCNC(=O)N1CCc2nc(COc3ccccc3)c3c(c2C1)CO[C@@H](C)C3	none (no result: SARS PLP yeast, AMA1 RON2 block, Tb PYK inh, RE007 growth inh)
